The source of these data is PubChem BioAssay (NCATS).

Records with an inconclusive call do not appear. A call without a number means that no potency is given here. Active and inactive are the calls of the source. Calls follow the shape of the dose curve; as a rule, active = well fitted inhibition curve with a large enough effect; inconclusive = small, poorly fitted or top-dose-only effect, or effect the other way; inactive = flat fitted curve, though single readings scatter.
Potency is read from the fitted curve at half-maximal effect.

ATP-dependent 6-phosphofructokinase (Trypanosoma brucei brucei), sequence (O15648 whole entry, looked up): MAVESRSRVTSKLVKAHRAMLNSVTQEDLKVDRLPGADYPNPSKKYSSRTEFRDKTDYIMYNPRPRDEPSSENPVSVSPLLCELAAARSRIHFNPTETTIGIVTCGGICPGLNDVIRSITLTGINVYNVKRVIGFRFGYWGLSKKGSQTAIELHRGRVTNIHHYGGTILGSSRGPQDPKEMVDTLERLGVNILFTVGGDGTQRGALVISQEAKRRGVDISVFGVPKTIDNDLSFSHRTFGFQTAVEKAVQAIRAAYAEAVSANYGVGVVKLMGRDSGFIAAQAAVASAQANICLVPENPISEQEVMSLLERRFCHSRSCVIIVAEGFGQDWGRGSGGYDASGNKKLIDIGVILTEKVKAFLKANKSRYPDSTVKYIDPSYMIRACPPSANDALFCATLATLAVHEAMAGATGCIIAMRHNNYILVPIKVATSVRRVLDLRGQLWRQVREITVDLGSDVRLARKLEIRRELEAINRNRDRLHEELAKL

The experiment addresses ATP-dependent 6-phosphofructokinase (Trypanosoma brucei brucei) (UniProt O15648). In words: qHTS Assay to Find Inhibitors of T. brucei phosphofructokinase: hit validation (AID 492961). The settings on record: T. brucei PFK, ADP-Glo luminescence; series mostly up to 51.4 µM. The essentials: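 Luminescence from ADP-Glo reports ADP generated as T. brucei PFK (1.25 nM) phosphorylates 0.5 mM fructose-6-phosphate using 0.1 mM ATP. Reactions ran 45 min at room temperature, pH 8.0.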
Background: Quantitative high-throughput screening tests each substance at several concentrations.
As to `O=C(COc1ccc(Cl)cc1)OCCNC12CC3CC(CC(C3)C1)C2`, the Potency entry is “inactive”. `CC[C@@]1(O)C(=O)OCc2c1cc1n(c2=O)Cc2cc3c([N+](=O)[O-])cccc3nc2-1`: the Potency result was “inactive”. For `CC(C)(C)NC(=O)[C@@H]1C[C@@H]2CCCC[C@@H]2CN1C[C@@H](O)[C@H](Cc1ccccc1)NC(=O)[C@H](CC(N)=O)NC(=O)c1ccc2ccccc2n1`, the Potency entry is “inactive”.

With `CC(C(=O)O)c1ccc(N2Cc3ccccc3C2=O)cc1` (centres undefined), the Potency result was “inactive”. Under `CN(C)CCCN1c2ccccc2C(C)(C)c2ccccc21` stands “inactive”; under `CCN(CC)Cc1cc(Nc2ccnc3cc(Cl)ccc23)ccc1O`, “inactive”; under `C=C1C(=CC=C2CCC[C@@]3(C)[C@@H]2CC[C@H]3[C@H](C)CCCC(C)C)C[C@@H](O)C[C@@H]1O`, “inactive”. For `C[C@@H]1CCC2[C@@H](C)[C@@H](O)O[C@@H]3O[C@@]4(C)CC[C@@H]1[C@@]23OO4` (some centres undefined) the value was “inactive”.

For `CO[C@H]1C[C@@H]2CC[C@@H](C)[C@@](O)(O2)C(=O)C(=O)N2CCCC[C@H]2C(=O)O[C@H]([C@H](C)C[C@@H]2CC[C@@H](OCCO)[C@H](OC)C2)CC(=O)[C@H](C)/C=C(\C)[C@@H](O)[C@@H](OC)C(=O)[C@H](C)C[C@H](C)/C=C/C=C/C=C/1C`, the Potency result was “inactive”. Take `CCCCCCCCCCCCCCCC(=O)OCC(COC(=O)CCCCCCCCCCCCCCC)OC(=O)CCCCCCCCCCCCCCC`: the Potency entry is “inactive”.

`C[C@]12O[C@H](C[C@]1(O)CO)n1c3ccccc3c3c4c(c5c6ccccc6n2c5c31)CNC4=O`: the Potency entry was “inactive”.

As to `CC(=O)Oc1c(C)cc(OCC(O)CNC(C)C)c(C)c1C` (centres undefined), the Potency entry was “inactive”. Under `CC(C)(C)C(=O)OCOC(=O)[C@@H]1N2C(=O)[C@@H](N=CN3CCCCCC3)[C@H]2SC1(C)C` stands “inactive”. On to `CO[C@H](C(=O)[C@@H](O)[C@@H](C)O)C1Cc2cc3cc(O[C@H]4C[C@@H](O[C@H]5C[C@@H](O)[C@H](O)[C@@H](C)O5)[C@@H](O)[C@@H](C)O4)c(C)c(O)c3c(O)c2C(=O)[C@H]1O[C@H]1C[C@@H](O[C@H]2C[C@@H](O[C@H]3C[C@](C)(O)[C@H](O)[C@@H](C)O3)[C@H](O)[C@@H](C)O2)[C@H](O)[C@@H](C)O1` (some centres undefined), for which the Potency entry is “inactive”. Turning to `C[C@H]1C[C@H]2[C@@H]3CCC4=CC(=O)C=C[C@]4(C)[C@@]3(F)[C@@H](O)C[C@]2(C)[C@@]1(O)C(=O)CO`, the Potency entry was “inactive”. For `Cc1cn([C@H]2C[C@H](O)[C@@H](CO)O2)c(=O)[nH]c1=O` the value was “inactive”; for `CC1=C(/C=C/C(C)=C/C=C/C(C)=C/C=C/C=C(C)/C=C/C=C(C)/C=C/C2=C(C)C(=O)CCC2(C)C)C(C)(C)CCC1=O`, “inactive”; for `CC1=C(/C=C/C(C)=C/C=C/C(C)=C/C=C/C=C(C)/C=C/C=C(C)/C=C/C2=C(C)CCCC2(C)C)C(C)(C)CCC1`, “inactive”. For `CCOC(C)=O` the value was “inactive”. Turning to `CC(C)=O`, the Potency entry was “inactive”. For `O=S(=O)(O)c1cc(O)c2c(N=Nc3ccc(Nc4ccccc4)c4c(S(=O)(=O)O)cccc34)cc(S(=O)(=O)O)cc2c1`, the Potency result was “inactive”.

As to `COc1cc(-c2ccc(-[n+]3nc(-c4ccccc4)nn3-c3ccc([N+](=O)[O-])cc3)c(OC)c2)ccc1-[n+]1nc(-c2ccccc2)nn1-c1ccc([N+](=O)[O-])cc1`, the Potency result is “inactive”. For the compound `C#C[C@]1(O)CC[C@H]2[C@@H]3CCC4=CCCC[C@@H]4[C@H]3C(=C)C[C@@]21CC`, the Potency result was “inactive”. In the case of `CC1=CCC(C(C)(C)O)CC1` (centres undefined), the Potency result was “inactive”. Under `COC(C(=O)C(O)C(C)O)C1Cc2cc3cc(OC4CC(OC5CC(O)C(O)C(C)O5)C(O)C(C)O4)c(C)c(O)c3c(O)c2C(=O)C1OC1CC(OC2CC(OC3CC(C)(O)C(O)C(C)O3)C(O)C(C)O2)C(O)C(C)O1` (centres undefined) stands “inactive”; under `CCCCCCCC(=O)O`, “inactive”.

For `CC1(C)S[C@@H]2[C@H](NC(=O)[C@@H](NC(=O)N3CCNC3=O)c3ccccc3)C(=O)N2[C@H]1C(=O)O`, the Potency result was “inactive”. As for `CCCCC/C=C\C/C=C\CCCCCCCC(=O)O`, the Potency result is “inactive”. Under `Clc1cc(Cl)c(OCC#CI)cc1Cl` stands 12.6 µM (active); under `O=S(=O)(O)O`, “inactive”. Regarding `Cc1c(C)c2c(c(C)c1O)CC[C@@](C)(CCC[C@H](C)CCC[C@H](C)CCCC(C)C)O2`, the Potency entry is “inactive”. For `COC(=O)C1=C(C#N)NC(C)=C(C(=O)OC(C)C)C1c1cccc([N+](=O)[O-])c1` (centres undefined) the value was “inactive”. With `CC(=O)Oc1cc(C)c(OC(C)=O)c2ccccc12`, the Potency result was “inactive”. As for `CCCCC(C)(O)C/C=C/[C@H]1[C@H](O)CC(=O)[C@@H]1CCCCCCC(=O)OC` (some centres undefined), the Potency result is “inactive”.
